Hits are enriched below; roughly 32% of the tested compounds scored in any of these assays.
CYP2C9 inh – blocks human cytochrome P450 2C9; P11712; CYP2C9 Supersomes, luciferin-H conversion, luminescence; inhibition, % at 5 µM; 96,000 compounds, 20% hits; AID 777;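 active = blocking of liver enzyme CYP2C9 beyond about 50% at 5 µM, limit read from the data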
CYP2C19 inh – inhibitors of human CYP2C19; P33261; CYP2C19 Supersomes, luciferin-H EGE luminescence, 30 min; inhibition, % at 5 µM; 96,000 compounds, 21% hits;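 active = CYP2C19 inhibition above a set limit at 5 µM in the primary screen, cut at about 50% in these data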
Target sequence (P33261 whole entry, looked up): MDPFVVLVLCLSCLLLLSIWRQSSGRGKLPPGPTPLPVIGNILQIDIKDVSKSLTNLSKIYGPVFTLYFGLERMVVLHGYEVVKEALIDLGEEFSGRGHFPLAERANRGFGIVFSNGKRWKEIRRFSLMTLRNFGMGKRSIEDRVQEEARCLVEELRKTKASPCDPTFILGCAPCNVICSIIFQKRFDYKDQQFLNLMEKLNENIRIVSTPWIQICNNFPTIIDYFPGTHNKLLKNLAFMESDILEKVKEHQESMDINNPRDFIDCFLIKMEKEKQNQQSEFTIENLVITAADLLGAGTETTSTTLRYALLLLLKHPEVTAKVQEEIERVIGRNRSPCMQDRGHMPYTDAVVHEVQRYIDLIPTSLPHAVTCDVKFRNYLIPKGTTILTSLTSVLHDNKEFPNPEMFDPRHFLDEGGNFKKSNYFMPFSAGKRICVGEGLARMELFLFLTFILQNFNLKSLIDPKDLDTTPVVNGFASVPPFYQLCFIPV
CYP2C9 act – CYP2C9 (human) activation | recombinant CYP2C9, luciferin-H conversion, luminescence; active compounds read high; factor 1 = untreated enzyme, 0 = blocked | AID 1024 | P11712 | activation factor at 5 µM | 96,000 compounds, 1.4% hits;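 active = activation factor of 2 or more for CYP2C9 at a 5 µM dose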
PostGolgi yeast – growth inhibition of a yeast mutant, post-Golgi transport screen; 98,000 compounds, 0.9% hits; inhibition, % at 10 µM; post-Golgi transport phenotypic cell assay;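 also: yeast cells grown in 1536-well plates; yeast grown about 18 h at 30C before absorbance read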
CYP2C19 act – activators of human cytochrome P450 2C19. P33261. activation factor at 5 µM. recombinant CYP2C19, luciferin-H EGE luminescence; active compounds read high; 0 = fully inhibited enzyme, 1 = untreated enzyme. 96,000 tested, under 10 active;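 active = activation factor of at least 2 at 5 µM in the primary screen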
PostGolgi ctrl – inhibits growth of the yeast control strain; efflux-deficient yeast background strain, growth absorbance A615, 16 h; inhibition, % at 10 µM; 98,000 compounds, 5% hits
Each line names hits and unclear results; the compound was inactive in the other large screens. Rule as the data show it, unless noted: active = inhibition above about 30%; inactive = the rest.

C=CCSc1nc(C)cc(/C=C\c2ccccc2)c1C#N	CYP2C9 act 2.2
Cc1ccc(-c2n[nH]c(=S)n2/N=C/C=C/c2ccccc2[N+](=O)[O-])cc1	CYP2C9 inh 58
CC(=O)Nc1cccc(-c2csc(Nc3cc(C)ccn3)n2)c1	PostGolgi ctrl 31
CC(C)c1cc(C(=O)Nc2cccc(Cl)c2)no1	none
O=S(=O)(/C=C/c1ccccc1)N1CCN(c2ccc(F)cc2)CC1	none
O=C(COc1ccc(Br)cc1)Nc1ccc(-c2nnc(-c3ccco3)o2)cc1	CYP2C19 inh 63.9
Cc1ccnc(N/C=C(\C#N)c2nc(-c3cccc(Br)c3)cs2)c1	none
Cn1c(SCCOc2cccc(Cl)c2)nnc1-c1ccncc1	CYP2C19 inh 92
CC(=O)N(NC(=O)c1ccccc1Cl)C1CC(=O)N(c2ccc(C)cc2)C1=O (centres undefined)	none
Cc1oc(-c2ccc(Cl)cc2)nc1CN1CCCC(C(=O)NCCCN2CCCC2=O)C1 (centres undefined)	none
Cc1cccc(C)c1NC(=O)CSc1nnc(-c2ccoc2C)n1CCc1ccccc1	CYP2C9 inh 68, CYP2C19 inh 70
O=C1CCC(=O)N1c1nc2nc(-c3ccccc3)cc(-c3ccccc3)n2n1	none
CCCCN(CC)CCCNC(=O)c1cc2cc3ccc(OC)cc3nc2o1	PostGolgi ctrl 46
CCOC(=O)C1=C(c2ccccc2)NC(SCC)=C(C#N)C1c1cccnc1 (centres undefined)	CYP2C9 inh 70
COC(=O)c1ccc(COc2cccc(OC)c2)o1	none
Cc1cccc(-c2nnc3n2N=C(c2ccccc2)CS3)c1	PostGolgi ctrl 38
CCC(C(=O)NCc1ccccc1OC)n1nc(C)n2c(cc3occc32)c1=O (centres undefined)	CYP2C9 inh 63, CYP2C19 inh 56
CCc1oc(C(=O)O)cc1COC	PostGolgi ctrl 33
O=C(Nc1ccc2c(c1)OCO2)NC1CCN(Cc2ccccc2)CC1	none
COc1ccc(S(=O)(=O)N(C)CC(=O)N2CCC(C(N)=O)CC2)cc1Cl	CYP2C9 act 2
O=C(CSc1nc2scc(-c3ccco3)c2c(=O)n1-c1ccccc1)NCC1CCCO1 (centres undefined)	CYP2C9 inh 70.9, CYP2C19 inh 51.7
Cc1ccc2cc(C#N)c(NCCNC(=O)C3CC3)nc2c1C	CYP2C9 inh 64
Cc1cc(C(=O)CSc2nnc(-c3ccccc3)o2)c(C)n1CC1COc2ccccc2O1 (centres undefined)	CYP2C19 inh 88
COc1cc(CNCCO)cc(Br)c1OCc1cccs1	none
Cc1nc2c(C#N)c(C)[nH]n2c(=O)c1Cc1ccccc1	CYP2C9 inh 63, PostGolgi ctrl 37
CC(=O)Nc1ccc(Oc2ncccn2)c(Cl)c1	none
O=C(c1sc2ccccc2c1Cl)N(Cc1ccco1)C1CCS(=O)(=O)C1 (centres undefined)	CYP2C9 inh 70, CYP2C19 inh 71
COc1ccc(CC(=O)Nc2nncs2)cc1OC	none
O=C(O)c1ccc(NS(=O)(=O)c2ccc3nnn(O)c3c2)cc1	none
CNc1nc(Nc2ccc(C(C)=O)cc2)nc(OC(C(F)(F)F)C(F)(F)F)n1	PostGolgi ctrl 30.2
O=C(NCC1CCC(C(=O)O)CC1)c1cccnc1 (centres undefined)	none
Cc1ccccc1C(=O)Nc1ccc(S(=O)(=O)N2CCN(C)CC2)cc1	none
COc1ccc(C(=O)CSc2nnc(CNc3nc(-c4ccccc4)cs3)n2C)cc1	CYP2C9 inh 62, CYP2C19 inh 64
O=C(c1cccs1)N1CCN(S(=O)(=O)N2CCOCC2)CC1	CYP2C19 inh 58
CN1CCN(c2ccccc2NC(=O)c2ccc(Br)o2)CC1	none
CC(=O)/C(=N/Nc1cccc(C)c1)N1CCOCC1	CYP2C9 inh 67.5, CYP2C19 inh 66.6
CCOc1ccccc1N(CC(=O)OC)S(C)(=O)=O	none
O=C(CCN1C(=O)C2CC=C(Cl)CC2C1=O)N1CCCCC1 (centres undefined)	none
O=c1[nH]nc(Cc2ccc(-c3ccc(Cl)cc3)o2)c2ccccc12	none
CCOc1ccccc1-c1cc(C(=O)N/N=C/c2ccc3c(c2)OCO3)c2ccccc2n1	CYP2C9 inh 91, CYP2C19 inh 50, PostGolgi yeast 53, PostGolgi ctrl 92
CCN1CCN(c2ncc(C(=O)N3CCCc4ccccc43)c3ccccc23)CC1	CYP2C19 inh 81
COc1ccc2cc3cc(C(=O)NCCN4CCc5ccccc5C4)oc3nc2c1	PostGolgi ctrl 66
O=c1cc(Cn2ccnc2)c2cc3c(cc2o1)CCC3	CYP2C19 inh 100
C=CCOc1ccc(CN(C)CC(=O)N(CC(C)C)c2c(N)n(CC(C)C)c(=O)[nH]c2=O)cc1	none
CC(C)(C)CC(=O)Nc1cccc2c1CCCC2	none
Cc1ccc(NC(=O)c2cc(S(=O)(=O)N3CCCCC3)ccc2N2CCOCC2)cc1F	CYP2C9 inh 68
CCOc1ccccc1NC(=O)COn1nnc2ccccc21	CYP2C19 inh 92, CYP2C9 act 2.2
O=C1C=C(NCc2ccco2)C2(CCCCC2)O1	none
Oc1ccccc1-c1cc(C(F)(F)C(F)F)nc(-c2ccccc2)n1	none
O=C(NCCSc1ccccc1)c1ccccc1	CYP2C19 inh 84
CCC(C)(C)n1nnnc1C(c1cc2ccc(C)cc2[nH]c1=O)N(Cc1cccnc1)Cc1ccco1 (centres undefined)	CYP2C9 inh 88.9, CYP2C19 inh 99.0
Cc1ccc(S(=O)(=O)N(CC(=O)N2CCN(c3ccc(F)cc3)CC2)C2CCCCC2)cc1	CYP2C9 inh 52
O=C(COC(=O)CCc1ccc(S(=O)(=O)N2CCOCC2)cc1)Nc1ncc(C(F)(F)F)cc1Cl	CYP2C9 inh 55
CC1(C)CN2C(=S)N(c3ccccc3)C(c3ccccc3)N2C1 (centres undefined)	CYP2C9 inh 66, CYP2C19 inh 67
Cc1cccc(-c2nc(=S)c3c(o2)CCCC3)c1	CYP2C9 act 2.5
COC(=O)CN(c1ccc(OC)cc1)S(=O)(=O)c1c(C)noc1C	PostGolgi ctrl 33.1
CC1CCN(C(=O)CSc2nncn2-c2ccccn2)CC1	none
CC(C)C(=O)NCCc1nc2ccccc2n1C	none
COc1cccc(C(=O)Nc2nc3c(c(=O)[nH]2)CCCC3)c1	none
Cc1nn(Cc2ccc(Cl)cc2)c(C)c1NC(=O)c1cc(-c2ccco2)on1	none
O=C(NCc1ccccc1)c1cnsn1	none
COc1ccc(C2C3=C(CC(C)(C)CC3=O)Oc3ncn(CCCn4ccnc4)c(=N)c32)cc1 (centres undefined)	CYP2C9 inh 77.7
COc1ccc(CCNc2oc(COc3ccc(F)cc3)nc2C#N)cc1	CYP2C9 inh 70, CYP2C19 inh 53

From PubChem BioAssay
